According to PubChem BioAssay (NCATS):
Results filed as inconclusive are left out. Entries that show only a call come without a potency. Values without a mark were called inactive. The source made the active and inactive calls. Calls follow the shape of the dose curve; as a rule, active = well fitted inhibition curve with a large enough effect; inconclusive = small, poorly fitted or top-dose-only effect; inactive = flat fitted curve, though single readings scatter.

Assay: P-glycoprotein substrates identified in KB-8-5-11 adenocarcinoma cell line, qHTS therapeutic library screen (AID 1346987); also: nearly all actives have a fitted effect of over 65% in size
Details: KB-8-5-11 (P-gp overexpressing) viability, CellTiter-Glo, 72 h; series mostly up to 44.5 µM
Method in brief: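 Compounds are pinned in dose-response onto KB-8-5-11 cells (500 cells/well, colchicine-free medium) and left 72 h at 37 degree C. CellTiter-Glo luminescence then yields AC50 values.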

Structure (SMILES)	Potency	outcome	activity change, negative = cytotoxicity
Cc1cc(O)c(C(C)C)cc1O[C@@H]1O[C@H](CO)[C@@H](O)[C@H](O)[C@H]1O	inactive		
COc1ccc(C2=CC(=O)OC2Cc2ccc(O)cc2)c(O)c1 (centres undefined)	inactive		
CC(O)(CC(=O)O)CC(=O)O[C@@H]1[C@@H](O)[C@H](OCCc2ccccc2)O[C@H](CO)[C@H]1O (some centres undefined)	inactive		
CN1C(=O)N[C@@H](Cc2c[nH]c3c(Cl)cccc23)C1=O	inactive		
C[C@]12CCC(=O)C=C1[C@@H](O)C[C@@H]1[C@@H]2[C@@H](O)C[C@@]2(C)[C@H]1CC[C@]2(O)C(=O)CO	inactive		
C[C@@H]1O[C@@H](O[C@H]2[C@H](O)[C@@H](C(=O)O)O[C@@H](O[C@H]3CC[C@@]4(C)C(CC[C@]5(C)C4CC=C4C6CC(C)(C)CC[C@]6(C(=O)O)CC[C@]45C)C3(C)C)[C@@H]2O[C@@H]2O[C@H](CO)[C@@H](O)[C@H](O)[C@H]2O)[C@H](O)[C@H](O)[C@H]1O (some centres undefined)		inactive [at 9.29 µM]	
CC(=O)N(O)CCCCCN1C(=O)CCC1=O	inactive		
C=C(C)C(C)C1OC23CC4(CO2)C(CCC2C5(C)CCC(OC6OCC(O)C(OC7OC(CO)C(O)C(OC8OCC(O)C(O)C8O)C7O)C6OC6OC(CO)C(O)C6O)C(C)(C)C5CCC24C)C3C(C)(O)C1OC(C)=O (centres undefined)			3.91% [at 9.29 µM]
Cc1c(CN(C)C(=O)/C=C/c2cnc3c(c2)CCC(=O)N3)oc2ccccc12	inactive		
